{"source": "the supplement of paper PMC4466140", "assay_in_all_cases": "SPOT peptide array binding signal intensity (averaged, normalized) (arbitrary units (background-subtracted, floor 0; scale differs between SH3 domains)); higher = stronger binding of the SH3 domain to the peptide", "key": {"[1]": {"molecular_target": "AgAbp1", "procedure,_shortened": "(§1)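 Four yeast species supplied the SH3 domains, which were expressed as GST fusions in E. coli BL21(DE3) and purified on glutathione Sepharose. Incubation with cellulose membranes carrying synthetic 15-mer peptides, cysteines exchanged for serines, ran overnight at 4°C at 10 μg/ml in TBS-based blocking buffer. Binding signal is reported as normalized, background-subtracted spot intensity averaged over replicates, in arbitrary units not shared between domains.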"}, "[2]": {"molecular_target": "AgBbc1", "procedure,_shortened": "as §1"}, "[3]": {"molecular_target": "AgBem1-D1", "procedure,_shortened": "as §1"}, "[4]": {"molecular_target": "AgBzz1-D1", "procedure,_shortened": "as §1"}, "[5]": {"molecular_target": "AgBzz1-D2", "procedure,_shortened": "as §1"}, "[6]": {"molecular_target": "AgCyk3", "procedure,_shortened": "as §1"}, "[7]": {"molecular_target": "AgFus1", "procedure,_shortened": "as §1"}, "[8]": {"molecular_target": "AgHof1", "procedure,_shortened": "as §1"}, "[9]": {"molecular_target": "AgHse1", "procedure,_shortened": "as §1"}, "[10]": {"molecular_target": "AgLsb1", "procedure,_shortened": "as §1"}, "[11]": {"molecular_target": "AgLsb4", "procedure,_shortened": "as §1"}, "[12]": {"molecular_target": "AgMyo5", "procedure,_shortened": "as §1"}, "[13]": {"molecular_target": "AgNbp2", "procedure,_shortened": "as §1"}, "[14]": {"molecular_target": "AgRvs167", "procedure,_shortened": "as §1"}, "[15]": {"molecular_target": "AgSho1", "procedure,_shortened": "as §1"}, "[16]": {"molecular_target": "AgSla1-D1-D2", "procedure,_shortened": "as §1"}, "[17]": {"molecular_target": "AgSla1-D3", "procedure,_shortened": "as §1"}, "[18]": {"molecular_target": "CaAbp1-D1", "procedure,_shortened": "as §1"}, "[19]": {"molecular_target": "CaAbp1-D2", "procedure,_shortened": "as §1"}, "[20]": {"molecular_target": "CaBbc1", "procedure,_shortened": "as §1"}, "[21]": {"molecular_target": "CaBem1-D1", "procedure,_shortened": "as §1"}, "[22]": {"molecular_target": "CaBzz1-D1", "procedure,_shortened": "as §1"}, "[23]": {"molecular_target": "CaBzz1-D2", "procedure,_shortened": "as §1"}, "[24]": {"molecular_target": "CaCyk3", "procedure,_shortened": "as §1"}, "[25]": {"molecular_target": "CaFus1", "procedure,_shortened": "as §1"}, "[26]": {"molecular_target": "CaHof1", "procedure,_shortened": "as §1"}, "[27]": {"molecular_target": "CaHse1", "procedure,_shortened": "as §1"}, "[28]": {"molecular_target": "CaLsb1", "procedure,_shortened": "as §1"}, "[29]": {"molecular_target": "CaLsb4", "procedure,_shortened": "as §1"}, "[30]": {"molecular_target": "CaMyo5", "procedure,_shortened": "as §1"}, "[31]": {"molecular_target": "CaNbp2", "procedure,_shortened": "as §1"}, "[32]": {"molecular_target": "CaRvs167", "procedure,_shortened": "as §1"}, "[33]": {"molecular_target": "CaRvs167-3", "procedure,_shortened": "as §1"}, "[34]": {"molecular_target": "CaSho1", "procedure,_shortened": "as §1"}, "[35]": {"molecular_target": "CaSla1-D1-D2", "procedure,_shortened": "as §1"}, "[36]": {"molecular_target": "CaSla1-D3", "procedure,_shortened": "as §1"}, "[37]": {"molecular_target": "ScAbp1", "procedure,_shortened": "as §1"}, "[38]": {"molecular_target": "ScBbc1", "procedure,_shortened": "as §1"}, "[39]": {"molecular_target": "ScBem1-D1", "procedure,_shortened": "as §1"}, "[40]": {"molecular_target": "ScBzz1-D1", "procedure,_shortened": "as §1"}, "[41]": {"molecular_target": "ScBzz1-D2", "procedure,_shortened": "as §1"}, "[42]": {"molecular_target": "ScCyk3", "procedure,_shortened": "as §1"}, "[43]": {"molecular_target": "ScFus1", "procedure,_shortened": "as §1"}, "[44]": {"molecular_target": "ScHof1", "procedure,_shortened": "as §1"}, "[45]": {"molecular_target": "ScHse1", "procedure,_shortened": "as §1"}, "[46]": {"molecular_target": "ScLsb1", "procedure,_shortened": "as §1"}, "[47]": {"molecular_target": "ScLsb2", "procedure,_shortened": "as §1"}, "[48]": {"molecular_target": "ScLsb3", "procedure,_shortened": "as §1"}, "[49]": {"molecular_target": "ScLsb4", "procedure,_shortened": "as §1"}, "[50]": {"molecular_target": "ScMyo3", "procedure,_shortened": "as §1"}, "[51]": {"molecular_target": "ScMyo5", "procedure,_shortened": "as §1"}, "[52]": {"molecular_target": "ScNbp2", "procedure,_shortened": "as §1"}, "[53]": {"molecular_target": "ScPex13", "procedure,_shortened": "as §1"}, "[54]": {"molecular_target": "ScRvs167", "procedure,_shortened": "as §1"}, "[55]": {"molecular_target": "ScSho1", "procedure,_shortened": "as §1"}, "[56]": {"molecular_target": "ScSla1-D1-D2", "procedure,_shortened": "as §1"}, "[57]": {"molecular_target": "ScSla1-D3", "procedure,_shortened": "as §1"}, "[58]": {"molecular_target": "SpAbp1-D1", "procedure,_shortened": "as §1"}, "[59]": {"molecular_target": "SpBbc1", "procedure,_shortened": "as §1"}, "[60]": {"molecular_target": "SpBzz1-D1", "procedure,_shortened": "as §1"}}, "data": [{"binder": "GERSRPLVISILSSA", "values": [{"measurement": "SPOT peptide array binding signal intensity", "setting": "[1]", "result": "≤ 0"}, {"measurement": "SPOT peptide array binding signal intensity", "setting": "[2]", "result": 14.8}, {"measurement": "SPOT peptide array binding signal intensity", "setting": "[3]", "result": 73}, {"measurement": "SPOT peptide array binding signal intensity", "setting": "[4]", "result": 90}, {"measurement": "SPOT peptide array binding signal intensity", "setting": "[5]", "result": 106}, {"measurement": "SPOT peptide array binding signal intensity", "setting": "[6]", "result": 14}, {"measurement": "SPOT peptide array binding signal intensity", "setting": "[7]", "result": 1940}, {"measurement": "SPOT peptide array binding signal intensity", "setting": "[8]", "result": 14.8}, {"measurement": "SPOT peptide array binding signal intensity", "setting": "[9]", "result": 106}, {"measurement": "SPOT peptide array binding signal intensity", "setting": "[10]", "result": "≤ 0"}, {"measurement": "SPOT peptide array binding signal intensity", "setting": "[11]", "result": 262}, {"measurement": "SPOT peptide array binding signal intensity", "setting": "[12]", "result": "≤ 0"}, {"measurement": "SPOT peptide array binding signal intensity", "setting": "[13]", "result": 25}, {"measurement": "SPOT peptide array binding signal intensity", "setting": "[14]", "result": 3.67}, {"measurement": "SPOT peptide array binding signal intensity", "setting": "[15]", "result": 120}, {"measurement": "SPOT peptide array binding signal intensity", "setting": "[16]", "result": 11}, {"measurement": "SPOT peptide array binding signal intensity", "setting": "[17]", "result": 5}, {"measurement": "SPOT peptide array binding signal intensity", "setting": "[18]", "result": 43}, {"measurement": "SPOT peptide array binding signal intensity", "setting": "[19]", "result": 2}, {"measurement": "SPOT peptide array binding signal intensity", "setting": "[20]", "result": 55.2}, {"measurement": "SPOT peptide array binding signal intensity", "setting": "[21]", "result": 28.5}, {"measurement": "SPOT peptide array binding signal intensity", "setting": "[22]", "result": 268}, {"measurement": "SPOT peptide array binding signal intensity", "setting": "[23]", "result": 175}, {"measurement": "SPOT peptide array binding signal intensity", "setting": "[24]", "result": 37}, {"measurement": "SPOT peptide array binding signal intensity", "setting": "[25]", "result": 3880}, {"measurement": "SPOT peptide array binding signal intensity", "setting": "[26]", "result": "≤ 0"}, {"measurement": "SPOT peptide array binding signal intensity", "setting": "[27]", "result": 10.5}, {"measurement": "SPOT peptide array binding signal intensity", "setting": "[28]", "result": 0.5}, {"measurement": "SPOT peptide array binding signal intensity", "setting": "[29]", "result": "≤ 0"}, {"measurement": "SPOT peptide array binding signal intensity", "setting": "[30]", "result": 24}, {"measurement": "SPOT peptide array binding signal intensity", "setting": "[31]", "result": 171}, {"measurement": "SPOT peptide array binding signal intensity", "setting": "[32]", "result": 45.8}, {"measurement": "SPOT peptide array binding signal intensity", "setting": "[33]", "result": 538}, {"measurement": "SPOT peptide array binding signal intensity", "setting": "[34]", "result": 497}, {"measurement": "SPOT peptide array binding signal intensity", "setting": "[35]", "result": 11}, {"measurement": "SPOT peptide array binding signal intensity", "setting": "[36]", "result": 170}, {"measurement": "SPOT peptide array binding signal intensity", "setting": "[37]", "result": 3}, {"measurement": "SPOT peptide array binding signal intensity", "setting": "[38]", "result": 4}, {"measurement": "SPOT peptide array binding signal intensity", "setting": "[39]", "result": 9}, {"measurement": "SPOT peptide array binding signal intensity", "setting": "[40]", "result": 97}, {"measurement": "SPOT peptide array binding signal intensity", "setting": "[41]", "result": 619}, {"measurement": "SPOT peptide array binding signal intensity", "setting": "[42]", "result": 121}, {"measurement": "SPOT peptide array binding signal intensity", "setting": "[43]", "result": 3300}, {"measurement": "SPOT peptide array binding signal intensity", "setting": "[44]", "result": "≤ 0"}, {"measurement": "SPOT peptide array binding signal intensity", "setting": "[45]", "result": 500}, {"measurement": "SPOT peptide array binding signal intensity", "setting": "[46]", "result": "≤ 0"}, {"measurement": "SPOT peptide array binding signal intensity", "setting": "[47]", "result": "≤ 0"}, {"measurement": "SPOT peptide array binding signal intensity", "setting": "[48]", "result": 6.5}, {"measurement": "SPOT peptide array binding signal intensity", "setting": "[49]", "result": 7}, {"measurement": "SPOT peptide array binding signal intensity", "setting": "[50]", "result": "≤ 0"}, {"measurement": "SPOT peptide array binding signal intensity", "setting": "[51]", "result": 1}, {"measurement": "SPOT peptide array binding signal intensity", "setting": "[52]", "result": 71.5}, {"measurement": "SPOT peptide array binding signal intensity", "setting": "[53]", "result": 19.8}, {"measurement": "SPOT peptide array binding signal intensity", "setting": "[54]", "result": 6}, {"measurement": "SPOT peptide array binding signal intensity", "setting": "[55]", "result": 910}, {"measurement": "SPOT peptide array binding signal intensity", "setting": "[56]", "result": 8}, {"measurement": "SPOT peptide array binding signal intensity", "setting": "[57]", "result": 22}, {"measurement": "SPOT peptide array binding signal intensity", "setting": "[58]", "result": "≤ 0"}, {"measurement": "SPOT peptide array binding signal intensity", "setting": "[59]", "result": 18}, {"measurement": "SPOT peptide array binding signal intensity", "setting": "[60]", "result": 314}]}]}
